BAZ2B inh – BAZ2B (human) inhibition; Q9UIF8; AlphaScreen BAZ2B-H3K14Ac peptide displacement; Potency, µM (titrated, usually from 114 µM), for the others: at the top dose activity change, negative = inhibition, hits mostly inhibitors; 360,000 compounds, 4.4% hits; AID 504333; further: on the % scale 0 is the no-effect control and ±100 the full control effect; nearly all actives have a fitted effect of over 60% in size
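BAZ2B 50 nM plus b-H3(5-23)K14Ac 50 nM, PBS pH 7.4/0.01% Tween-20, 30 min RT; compound added (max 110 uM), 30 min RT; streptavidin donor/Ni-chelate acceptor beads 10 ug/mL final, 20 min dark; AlphaScreen read.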
JMJD2A Tudor – inhibitors of human JMJD2A Tudor domain | O75164 | AlphaScreen JMJD2A-Tudor / H3K4me3 peptide binding | Potency, µM (series often up to 114 µM), without a hit: at the highest dose activity change, negative = inhibition, hits mostly inhibitors | 390,000 compounds, 4.4% hits | AID 504339; further: on the % scale 0 is the no-effect control and ±100 the full control effect; nearly all actives have a fitted effect of over 50% in size
HP1b binding inh – inhibitors of HP1-beta chromodomain binding to methylated histone tails; 390,000 compounds, 0.56% hits; Potency, µM (highest dose often 114 µM), without a hit: at the highest dose activity change, negative = inhibition, usual class: inhibitors; P83916; AlphaScreen HP1-beta / biotin-H3K9me3 peptide binding; further: nearly all actives have a fitted effect of over 70% in size
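HP1-beta protein (50 nM final) preincubated 30 min at room temperature with biotinylated H3(1-18)K9me3 peptide (50 nM) in PBS pH 7.4, 0.01% Tween-20, then compound added for 30 min. AlphaScreen streptavidin donor/nickel chelate acceptor beads (10 ug/mL final), 30 min dark, luminescence read.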
Sfp PPTase inh – Sfp phosphopantetheinyl transferase inhibition; Q9F4F7; Biochemical Sfp PPTase activity, qHTS; Potency, µM, without a hit: largest response in the series, negative = inhibition, most hits filed as inhibitors; 310,000 compounds, 3.5% hits; AID 1490;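 further: the enzyme is Sfp with the accession as filed and its product quenches rhodamine fluorescence; 0% = enzyme reaction without inhibitor and -100% = no enzyme wells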
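Compounds were incubated with enzyme (final 15 nM) for 15 min at room temperature before substrate addition started the reaction. Fluorescence at 525 nm excitation, 598 nm emission was recorded immediately and after 30 minutes.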
G9a block – inhibitors of human histone lysine methyltransferase G9a | Potency, µM (doses to about 102 µM), without a hit: top-dose activity, negative = inhibition, usual class: inhibitors | Q96KQ7 | AID 504332 | 350,000 compounds, 8.8% hits | G9a H3K9 monomethylation, AlphaScreen, 2 h; further: on the % scale 0 is the no-effect control and ±100 the full control effect; nearly all actives have a fitted effect of over 75% in size
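Step 1: enzyme (final 20 nM) with compound, 15 min RT. Step 2: substrate peptide 500 nM and SAM 20 uM, 2 h RT. Step 3: anti-H3K9me1 antibody and AlphaScreen beads, 10 min, then plate read.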
L3MBTL1 inh – inhibitors of human L3MBTL1; Q9Y468; AlphaScreen L3MBTL1–H3K9me1 peptide binding; Potency, µM (top dose mostly 57.1 µM), for inactives: at the top dose activity, negative = inhibition, actives largely listed as inhibitors; 230,000 compounds, 0.66% hits; AID 485360; further: on the % scale 0 is the no-effect control and ±100 the full control effect; nearly all actives have a fitted effect of over 60% in size
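Read-out is AlphaScreen signal from streptavidin donor and nickel chelate acceptor beads (10 ug/mL final each) bridging L3MBTL1 (50 nM) and biotinylated K9-monomethylated H3(1-15) peptide (75 nM), after 30 min compound exposure at room temperature.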
The depositor's hits bear a star; [ ] = remark or other dose. Rows were chosen to be rich in hits. Some 12% of all compounds tested hit in one or more screens of this group. The call rests on the fitted dose curve; in most records, active means well fitted curve in the direction sought with a large enough effect; inconclusive means small, poorly fitted or top-dose-only effect, or another doubt; inactive means no such curve, though single readings can be large; an effect the other way counts as inactive or inconclusive. Potency means the concentration at half of the fitted maximal effect.

What do the screens show for `O=[N+]([O-])C(=C1NCCN1)C(Cl)=C(Cl)Cl`?
BAZ2B inh: -11%; JMJD2A Tudor: 11%; HP1b binding inh: 44%; Sfp PPTase inh: 6%; G9a block: 56µM*; L3MBTL1 inh: 4%

What do the screens show for `Cc1ccc(N2C(=O)[C@@H]3[C@H](C2=O)C2c4ccccc4C=CN2[C@@H]3C(=O)c2ccco2)c(C)c1` (some centres undefined)?
BAZ2B inh: -33%; JMJD2A Tudor: inconclusive; HP1b binding inh: -26%; Sfp PPTase inh: inconclusive; G9a block: 6%[2.33 µM]; L3MBTL1 inh: -9%

Results for CN(C)c1ccc(S(=O)(=O)c2ccc(Cl)cc2)cc1 ?
BAZ2B inh: -3%; JMJD2A Tudor: 2%; HP1b binding inh: 34%; Sfp PPTase inh: 7%; G9a block: -1%; L3MBTL1 inh: 5%

How did CCOc1cc(/C=C/c2cc(C(=O)O)c3ccccc3n2)ccc1OC do in these assays?
BAZ2B inh: 13%; JMJD2A Tudor: 2%; HP1b binding inh: 47%; Sfp PPTase inh: -7%; G9a block: 71µM*; L3MBTL1 inh: 1%

Results for Cc1cc(C)nc(Sc2ncnc(N)c2[N+](=O)[O-])n1 ?
BAZ2B inh: inconclusive; JMJD2A Tudor: -13%; HP1b binding inh: 50%; Sfp PPTase inh: 50µM*; G9a block: -5%[12.7 µM]; L3MBTL1 inh: 10%

How did O=C1c2ccccc2C(=O)N1CC#CCN1CCN(C(c2ccccc2)c2ccccc2)CC1 do in these assays?
BAZ2B inh: 50µM*; JMJD2A Tudor: inconclusive; HP1b binding inh: -6%; Sfp PPTase inh: -18%; G9a block: inconclusive

What do the screens show for `O=C(Nc1ccc2nccnc2c1)Nc1ccccc1Cl`?
BAZ2B inh: -13%; JMJD2A Tudor: 20µM*; HP1b binding inh: 22%; Sfp PPTase inh: inconclusive; G9a block: inconclusive

Results for COC(=O)c1c(-c2ccc(Cl)cc2)noc1N1CCN(c2ccccc2OC)CC1 ?
BAZ2B inh: 10%; JMJD2A Tudor: -12%; HP1b binding inh: 20%[57 µM]; G9a block: 13%[59 µM]

What do the screens show for `CC(C)[N+](C)(C)CC(O)COc1cccc2ccccc12` (centres undefined)?
Sfp PPTase inh: -2%; G9a block: inconclusive

How did CCCN(C(=O)C1CSC2(C)CCC(=O)N12)c1c(N)n(Cc2ccccc2)c(=O)[nH]c1=O (centres undefined) do in these assays?
BAZ2B inh: -21%; JMJD2A Tudor: -7%; HP1b binding inh: 26%; G9a block: inconclusive; L3MBTL1 inh: -3%

What do the screens show for `COCCNC(=S)N/N=C(\C)CCc1ccc2c(c1)OCO2`?
BAZ2B inh: -39%; JMJD2A Tudor: -30%; HP1b binding inh: -4%; Sfp PPTase inh: 40µM*; G9a block: 50µM*; L3MBTL1 inh: 10%

Results for O.O.O.O.O.O.O.O=S(=O)([O-])[O-].[Co+2] ?
Sfp PPTase inh: 79µM*; G9a block: inconclusive

How did C=C[C@@]1(C)CC(=O)[C@]2(O)[C@@]3(C)[C@H](O)CCC(C)(C)[C@@H]3[C@H](O)[C@H](OC(C)=O)[C@@]2(C)O1 do in these assays?
Sfp PPTase inh: 7%

How did Clc1ccc(-c2noc(-c3cccnc3NCc3ccco3)n2)cc1 do in these assays?
BAZ2B inh: inconclusive; JMJD2A Tudor: -13%; HP1b binding inh: 21%; G9a block: -28%[59 µM]

How did CCOC(=O)CCc1c(C)c(C#N)c2nc3ccccc3n2c1-n1cnc2ccccc21 do in these assays?
BAZ2B inh: 7%; JMJD2A Tudor: -15%; HP1b binding inh: 11%; Sfp PPTase inh: 10%; G9a block: 24%

How did COc1cc(-c2ccc3ncnc(NCc4ccc(C)o4)c3c2)cc(OC)c1OC do in these assays?
JMJD2A Tudor: 50µM*

Screening data from PubChem.
